Results on one sequence are retold here after PMC7862700, “An all-to-all approach to the identification of sequence-specific readers for epigenetic DNA modifications on cytosine”.

What all share (experiment): DAPPL (digital affinity profiling via proximity ligation, sequencing); 10 mM Tris-HCl pH 7.5, 50 mM NaCl, 1 mM DTT, 4% glycerol, room temperature, 30 min; GST-TFs on glutathione beads, 16-mer random dsDNA library, 0.1% formaldehyde crosslink after washing; high values mean tight binding
One assay addresses T1, FLI1 (Homo sapiens, UniProt Q01543 1-452).
T1 sequence: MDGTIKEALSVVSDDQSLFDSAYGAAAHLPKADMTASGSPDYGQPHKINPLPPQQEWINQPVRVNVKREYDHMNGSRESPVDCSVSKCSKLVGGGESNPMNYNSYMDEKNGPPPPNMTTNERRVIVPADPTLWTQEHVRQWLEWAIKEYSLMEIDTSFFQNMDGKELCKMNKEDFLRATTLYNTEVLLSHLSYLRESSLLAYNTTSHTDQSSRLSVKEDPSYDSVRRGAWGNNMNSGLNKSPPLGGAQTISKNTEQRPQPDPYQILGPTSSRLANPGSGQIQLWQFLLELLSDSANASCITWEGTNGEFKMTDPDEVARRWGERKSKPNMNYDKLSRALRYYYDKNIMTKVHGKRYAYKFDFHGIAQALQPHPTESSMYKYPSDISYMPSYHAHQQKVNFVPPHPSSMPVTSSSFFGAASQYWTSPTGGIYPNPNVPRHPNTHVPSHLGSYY
The conditions noted are these: protein: recombinant; tags: N-terminal GST; dsDNA, one strand shown. The gist of the method: (§1)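 The binding signal reported is, for every hexamer, its read frequency for a factor over its read frequency for the tag-only sample. Reads came from pools of yeast-expressed, GST-fused human transcription factors on glutathione beads, barcoded with DNA and mixed with that sample, which were incubated with 200 nmole of a random double-stranded 16-mer DNA library in Tris/NaCl/DTT/glycerol buffer at room temperature for 30 min. After washing, the pools were crosslinked with 0.1% formaldehyde, proximity-ligated with BsaI/T4 ligase for 1 h at 37 °C, PCR-amplified and sequenced on an Illumina NextSeq500.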

A further assay concerns the target T2, ELK1 (Homo sapiens, UniProt P19419 1-428).
T2 sequence: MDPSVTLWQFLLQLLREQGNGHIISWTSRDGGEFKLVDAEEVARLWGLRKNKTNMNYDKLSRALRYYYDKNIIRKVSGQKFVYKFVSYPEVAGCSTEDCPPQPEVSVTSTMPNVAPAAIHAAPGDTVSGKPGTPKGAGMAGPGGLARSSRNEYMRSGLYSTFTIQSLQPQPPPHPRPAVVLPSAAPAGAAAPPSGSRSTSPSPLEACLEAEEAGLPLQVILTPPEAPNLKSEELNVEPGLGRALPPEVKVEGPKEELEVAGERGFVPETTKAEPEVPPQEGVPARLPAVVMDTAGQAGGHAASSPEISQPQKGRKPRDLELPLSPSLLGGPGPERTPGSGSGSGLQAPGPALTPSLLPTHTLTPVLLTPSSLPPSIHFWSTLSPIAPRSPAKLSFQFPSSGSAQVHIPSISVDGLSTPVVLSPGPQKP
The conditions noted are these: protein: recombinant; tags: N-terminal GST; dsDNA, one strand shown. Put shortly: as §1

The next assay concerns the target T3, GABPA (Homo sapiens, UniProt Q06546 1-454).
T3 sequence: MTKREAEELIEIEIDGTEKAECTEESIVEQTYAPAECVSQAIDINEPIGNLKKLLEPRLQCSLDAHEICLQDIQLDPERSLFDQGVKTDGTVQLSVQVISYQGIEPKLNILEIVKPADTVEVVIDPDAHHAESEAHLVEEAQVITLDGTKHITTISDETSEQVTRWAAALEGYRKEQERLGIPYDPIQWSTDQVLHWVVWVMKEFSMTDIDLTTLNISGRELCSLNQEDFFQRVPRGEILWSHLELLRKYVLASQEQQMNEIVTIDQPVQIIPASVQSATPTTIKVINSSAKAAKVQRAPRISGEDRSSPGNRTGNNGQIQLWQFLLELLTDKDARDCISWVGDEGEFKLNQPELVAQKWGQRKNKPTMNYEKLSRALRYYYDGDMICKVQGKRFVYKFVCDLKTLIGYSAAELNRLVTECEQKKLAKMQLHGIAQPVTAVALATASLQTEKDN
The conditions noted are these: protein: recombinant; tags: N-terminal GST; dsDNA, one strand shown. The gist of the method: as §1

The target of a further assay is T4, ERG (Homo sapiens, UniProt P11308 1-479).
T4 sequence: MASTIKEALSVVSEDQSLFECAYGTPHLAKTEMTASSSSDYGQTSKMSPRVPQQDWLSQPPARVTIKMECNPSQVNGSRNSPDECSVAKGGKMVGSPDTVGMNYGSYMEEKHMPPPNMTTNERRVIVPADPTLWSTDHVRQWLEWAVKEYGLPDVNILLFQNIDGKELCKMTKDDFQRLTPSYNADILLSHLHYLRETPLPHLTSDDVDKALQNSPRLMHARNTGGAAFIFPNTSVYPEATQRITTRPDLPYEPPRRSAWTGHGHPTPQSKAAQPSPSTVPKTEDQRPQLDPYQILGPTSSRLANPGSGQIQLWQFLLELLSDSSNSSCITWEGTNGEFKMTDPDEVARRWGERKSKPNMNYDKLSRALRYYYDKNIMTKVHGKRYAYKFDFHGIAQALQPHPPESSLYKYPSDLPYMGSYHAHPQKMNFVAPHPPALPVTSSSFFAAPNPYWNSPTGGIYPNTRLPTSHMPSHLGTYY
The conditions noted are these: protein: recombinant; tags: N-terminal GST; dsDNA, one strand shown. The gist of the method:
as §1

For a further assay, the target named is ELF1 (Homo sapiens, UniProt P32519 1-619). The conditions noted are these: protein: recombinant; tags: N-terminal GST; dsDNA, one strand shown. The gist of the method: as §1
Sequence of ELF1 (P32519 whole entry): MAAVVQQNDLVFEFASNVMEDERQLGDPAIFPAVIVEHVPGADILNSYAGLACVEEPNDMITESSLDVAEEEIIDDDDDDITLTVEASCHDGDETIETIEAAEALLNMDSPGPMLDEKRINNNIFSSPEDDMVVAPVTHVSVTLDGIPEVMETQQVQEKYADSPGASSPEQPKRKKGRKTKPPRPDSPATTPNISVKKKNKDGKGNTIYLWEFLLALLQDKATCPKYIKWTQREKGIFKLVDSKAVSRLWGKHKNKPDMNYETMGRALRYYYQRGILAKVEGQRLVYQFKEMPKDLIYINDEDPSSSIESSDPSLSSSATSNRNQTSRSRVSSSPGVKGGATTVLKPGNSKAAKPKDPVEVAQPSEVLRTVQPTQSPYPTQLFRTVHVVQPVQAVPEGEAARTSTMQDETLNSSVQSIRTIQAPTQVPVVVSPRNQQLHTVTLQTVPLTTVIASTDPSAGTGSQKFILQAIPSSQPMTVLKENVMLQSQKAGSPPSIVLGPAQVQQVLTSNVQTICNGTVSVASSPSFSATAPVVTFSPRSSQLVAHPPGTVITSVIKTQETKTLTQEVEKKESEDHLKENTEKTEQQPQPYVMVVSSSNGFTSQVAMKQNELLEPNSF
For another assay, the target named is T5, EHF (Homo sapiens, UniProt Q9NZC4 1-300).
T5 sequence: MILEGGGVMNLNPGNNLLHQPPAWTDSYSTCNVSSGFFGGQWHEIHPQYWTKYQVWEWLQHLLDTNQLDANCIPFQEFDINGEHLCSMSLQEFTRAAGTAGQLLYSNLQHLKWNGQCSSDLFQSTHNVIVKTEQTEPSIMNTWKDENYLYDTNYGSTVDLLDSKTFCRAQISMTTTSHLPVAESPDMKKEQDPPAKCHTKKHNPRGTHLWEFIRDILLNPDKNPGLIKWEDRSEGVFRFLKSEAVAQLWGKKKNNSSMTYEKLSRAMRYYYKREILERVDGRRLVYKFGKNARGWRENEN
The conditions noted are these: protein: recombinant; tags: N-terminal GST; dsDNA, one strand shown. The gist of the method:
as §1

Another assay addresses SPI1 (Homo sapiens, UniProt P17947 1-270). The conditions noted are these: protein: recombinant; tags: N-terminal GST; dsDNA, one strand shown. Put shortly: as §1
The target of another assay is SPIB (Homo sapiens, UniProt Q01892 1-262). The conditions noted are these: protein: recombinant; tags: N-terminal GST; dsDNA, one strand shown. The gist of the method: as §1
Sequence of SPIB (Q01892 whole entry): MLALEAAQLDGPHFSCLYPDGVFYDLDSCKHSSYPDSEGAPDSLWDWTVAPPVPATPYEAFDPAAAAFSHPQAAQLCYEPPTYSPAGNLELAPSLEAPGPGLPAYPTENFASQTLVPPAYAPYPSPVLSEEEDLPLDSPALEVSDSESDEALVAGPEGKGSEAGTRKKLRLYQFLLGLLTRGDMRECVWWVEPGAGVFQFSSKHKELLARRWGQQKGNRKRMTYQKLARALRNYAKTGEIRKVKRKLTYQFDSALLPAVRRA
For another assay, the target named is T6, ELK3 (Homo sapiens, UniProt P41970 1-407).
T6 sequence: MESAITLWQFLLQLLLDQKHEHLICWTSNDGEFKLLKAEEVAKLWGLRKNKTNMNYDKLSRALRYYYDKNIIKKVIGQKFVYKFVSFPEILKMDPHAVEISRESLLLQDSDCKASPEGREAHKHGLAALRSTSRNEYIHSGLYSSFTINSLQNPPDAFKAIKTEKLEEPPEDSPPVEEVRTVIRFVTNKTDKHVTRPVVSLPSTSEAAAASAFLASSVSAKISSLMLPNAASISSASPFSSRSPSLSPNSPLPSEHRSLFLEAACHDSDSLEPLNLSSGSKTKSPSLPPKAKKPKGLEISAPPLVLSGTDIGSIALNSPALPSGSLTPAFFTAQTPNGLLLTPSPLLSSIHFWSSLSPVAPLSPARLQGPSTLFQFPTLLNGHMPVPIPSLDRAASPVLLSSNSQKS
The conditions noted are these: protein: recombinant; tags: N-terminal GST; dsDNA, one strand shown. Put shortly: as §1

The target in another assay is ETV5 (Homo sapiens, UniProt P41161 1-510). The conditions noted are these: protein: recombinant; tags: N-terminal GST; dsDNA, one strand shown. Put shortly: as §1
Sequence of ETV5 (P41161 whole entry): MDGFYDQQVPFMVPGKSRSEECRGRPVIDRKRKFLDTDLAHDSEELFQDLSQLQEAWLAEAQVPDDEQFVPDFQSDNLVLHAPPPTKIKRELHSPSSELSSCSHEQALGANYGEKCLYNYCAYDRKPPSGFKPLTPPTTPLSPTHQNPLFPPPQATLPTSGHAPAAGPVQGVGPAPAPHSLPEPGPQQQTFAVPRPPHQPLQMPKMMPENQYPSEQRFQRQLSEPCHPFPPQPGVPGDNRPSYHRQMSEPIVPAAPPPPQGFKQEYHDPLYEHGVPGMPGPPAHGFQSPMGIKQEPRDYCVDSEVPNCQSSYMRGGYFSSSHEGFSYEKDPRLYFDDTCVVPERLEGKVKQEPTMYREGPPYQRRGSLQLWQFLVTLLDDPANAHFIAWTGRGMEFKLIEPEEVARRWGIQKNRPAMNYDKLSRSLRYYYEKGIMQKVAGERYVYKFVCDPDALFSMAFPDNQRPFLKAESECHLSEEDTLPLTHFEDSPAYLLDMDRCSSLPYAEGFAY
The target in the next assay is HSF1 (Homo sapiens, UniProt Q00613 1-529). The conditions noted are these: protein: recombinant; tags: N-terminal GST; chain copies: 3; dsDNA, one strand shown. The gist of the method: as §1
Sequence of HSF1 (Q00613 whole entry): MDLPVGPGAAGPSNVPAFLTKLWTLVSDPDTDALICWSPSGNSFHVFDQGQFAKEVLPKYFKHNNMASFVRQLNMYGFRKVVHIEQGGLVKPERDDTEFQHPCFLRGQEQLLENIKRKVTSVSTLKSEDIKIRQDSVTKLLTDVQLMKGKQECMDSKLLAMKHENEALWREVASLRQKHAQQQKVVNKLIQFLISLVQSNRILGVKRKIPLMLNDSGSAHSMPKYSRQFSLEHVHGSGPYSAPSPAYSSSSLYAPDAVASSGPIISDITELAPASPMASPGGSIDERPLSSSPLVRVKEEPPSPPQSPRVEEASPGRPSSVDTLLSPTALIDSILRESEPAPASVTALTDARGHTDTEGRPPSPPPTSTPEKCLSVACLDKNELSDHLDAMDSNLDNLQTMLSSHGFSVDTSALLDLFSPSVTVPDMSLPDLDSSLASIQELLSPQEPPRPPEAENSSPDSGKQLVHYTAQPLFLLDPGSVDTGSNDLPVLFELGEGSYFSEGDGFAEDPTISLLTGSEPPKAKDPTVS
The target in a further assay is T7, SPIC (Homo sapiens, UniProt Q8N5J4 1-248).
T7 sequence: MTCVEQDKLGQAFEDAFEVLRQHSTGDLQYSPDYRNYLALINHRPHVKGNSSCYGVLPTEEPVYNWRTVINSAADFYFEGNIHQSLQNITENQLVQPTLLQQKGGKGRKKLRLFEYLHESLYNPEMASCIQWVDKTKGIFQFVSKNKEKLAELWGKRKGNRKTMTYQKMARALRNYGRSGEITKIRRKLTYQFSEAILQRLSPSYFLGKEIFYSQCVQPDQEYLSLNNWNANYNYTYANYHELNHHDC
The conditions noted are these: protein: recombinant; tags: N-terminal GST; dsDNA, one strand shown. Put shortly:
as §1

Another assay concerns the target ELF4 (Homo sapiens, UniProt Q99607 1-663). The conditions noted are these: protein: recombinant; tags: N-terminal GST; dsDNA, one strand shown. The gist of the method: as §1
A further assay deals with T8, ELK4 (Homo sapiens, UniProt P28324-2 1-405).
T8 sequence: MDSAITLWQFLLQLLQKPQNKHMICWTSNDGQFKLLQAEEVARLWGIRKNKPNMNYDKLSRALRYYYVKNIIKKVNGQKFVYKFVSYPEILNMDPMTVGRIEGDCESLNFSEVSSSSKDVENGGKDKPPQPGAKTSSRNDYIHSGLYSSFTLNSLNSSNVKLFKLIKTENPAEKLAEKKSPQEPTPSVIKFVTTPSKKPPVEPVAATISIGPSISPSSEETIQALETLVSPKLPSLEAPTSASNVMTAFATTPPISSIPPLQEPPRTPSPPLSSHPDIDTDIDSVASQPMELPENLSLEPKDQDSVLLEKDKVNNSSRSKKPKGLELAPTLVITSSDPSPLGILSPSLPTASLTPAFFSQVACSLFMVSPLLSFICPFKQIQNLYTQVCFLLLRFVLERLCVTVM
The conditions noted are these: protein: recombinant; tags: N-terminal GST; dsDNA, one strand shown. The gist of the method:
as §1

A further assay has as its target T9, ETV2 (Homo sapiens, UniProt O00321 1-342).
T9 sequence: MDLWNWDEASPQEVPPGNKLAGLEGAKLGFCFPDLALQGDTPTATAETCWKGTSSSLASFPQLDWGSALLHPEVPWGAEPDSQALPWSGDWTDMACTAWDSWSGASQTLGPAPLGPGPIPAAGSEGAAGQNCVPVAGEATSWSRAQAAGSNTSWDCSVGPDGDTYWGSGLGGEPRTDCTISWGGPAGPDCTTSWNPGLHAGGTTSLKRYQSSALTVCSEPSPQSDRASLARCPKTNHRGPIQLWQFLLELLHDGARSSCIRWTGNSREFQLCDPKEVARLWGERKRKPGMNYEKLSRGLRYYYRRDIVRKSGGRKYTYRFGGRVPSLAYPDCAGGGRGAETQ
The conditions noted are these: protein: recombinant; tags: N-terminal GST; dsDNA, one strand shown. The gist of the method: as §1

In the next assay the target is CRX (Homo sapiens, UniProt O43186 1-299). The conditions noted are these: protein: recombinant; tags: N-terminal GST; dsDNA, one strand shown. Put shortly:
as §1

In a further assay the target is ETV1 (Homo sapiens, UniProt P50549 1-477). The conditions noted are these: protein: recombinant; tags: N-terminal GST; dsDNA, one strand shown. Put shortly: as §1
Sequence of ETV1 (P50549 whole entry): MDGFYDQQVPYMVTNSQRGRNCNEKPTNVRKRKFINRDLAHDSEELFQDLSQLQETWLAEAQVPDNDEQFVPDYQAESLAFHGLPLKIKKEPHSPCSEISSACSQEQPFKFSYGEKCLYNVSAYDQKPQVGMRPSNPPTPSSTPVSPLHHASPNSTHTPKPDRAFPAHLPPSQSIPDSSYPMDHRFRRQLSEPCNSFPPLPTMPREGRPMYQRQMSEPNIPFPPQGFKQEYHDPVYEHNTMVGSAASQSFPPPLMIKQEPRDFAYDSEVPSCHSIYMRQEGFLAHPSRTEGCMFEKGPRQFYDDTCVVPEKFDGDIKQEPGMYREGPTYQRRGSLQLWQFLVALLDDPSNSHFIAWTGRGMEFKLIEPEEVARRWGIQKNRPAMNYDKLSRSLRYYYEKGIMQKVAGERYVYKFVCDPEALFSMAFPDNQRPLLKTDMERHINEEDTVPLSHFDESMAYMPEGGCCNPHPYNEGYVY

Sequence of ELF4 (Q99607 whole entry): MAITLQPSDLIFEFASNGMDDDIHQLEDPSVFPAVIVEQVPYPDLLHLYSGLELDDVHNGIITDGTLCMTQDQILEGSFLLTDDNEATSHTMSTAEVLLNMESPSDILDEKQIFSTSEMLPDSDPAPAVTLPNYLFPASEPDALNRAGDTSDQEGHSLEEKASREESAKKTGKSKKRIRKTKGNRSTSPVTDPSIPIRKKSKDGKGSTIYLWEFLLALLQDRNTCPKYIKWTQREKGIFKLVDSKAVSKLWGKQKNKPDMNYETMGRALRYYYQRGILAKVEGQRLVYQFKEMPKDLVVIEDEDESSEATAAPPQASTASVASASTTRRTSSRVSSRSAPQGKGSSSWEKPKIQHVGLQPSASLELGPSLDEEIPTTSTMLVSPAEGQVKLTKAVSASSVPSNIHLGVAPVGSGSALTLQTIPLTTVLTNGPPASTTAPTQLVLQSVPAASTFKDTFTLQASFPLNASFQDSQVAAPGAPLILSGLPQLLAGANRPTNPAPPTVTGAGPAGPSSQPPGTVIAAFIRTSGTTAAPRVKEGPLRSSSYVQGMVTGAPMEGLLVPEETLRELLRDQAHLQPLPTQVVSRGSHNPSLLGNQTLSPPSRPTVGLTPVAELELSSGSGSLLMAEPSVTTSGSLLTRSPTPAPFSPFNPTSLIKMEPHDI
Sequence of CRX (O43186 whole entry): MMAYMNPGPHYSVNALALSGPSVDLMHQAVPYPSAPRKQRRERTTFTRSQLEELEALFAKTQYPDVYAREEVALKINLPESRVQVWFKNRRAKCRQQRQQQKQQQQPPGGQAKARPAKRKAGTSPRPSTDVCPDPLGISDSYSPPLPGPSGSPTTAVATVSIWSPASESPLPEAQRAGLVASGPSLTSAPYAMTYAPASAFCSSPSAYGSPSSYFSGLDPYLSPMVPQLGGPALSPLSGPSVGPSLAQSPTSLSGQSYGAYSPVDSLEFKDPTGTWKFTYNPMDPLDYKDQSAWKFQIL

In the case of TTGAAC, the binding signal in the assay with FLI1 is 1.13 fold enrichment (6-mer frequency, TF over GST control); with ELK1, 1.1 fold enrichment (6-mer frequency, TF over GST control); with GABPA it was 1.08 fold enrichment (6-mer frequency, TF over GST control); in the assay with ERG, 1.01 fold enrichment (6-mer frequency, TF over GST control); with ELF1, 1.15 fold enrichment (6-mer frequency, TF over GST control); with EHF, 1.11 fold enrichment (6-mer frequency, TF over GST control). For the same sequence, the binding signal with SPI1 is 1.04 fold enrichment (6-mer frequency, TF over GST control); with SPIB it was 1.12 fold enrichment (6-mer frequency, TF over GST control); in the assay with ELK3, 1.12 fold enrichment (6-mer frequency, TF over GST control); with ETV5, 1.05 fold enrichment (6-mer frequency, TF over GST control); with HSF1, 1.02 fold enrichment (6-mer frequency, TF over GST control); in the assay with SPIC, 1.06 fold enrichment (6-mer frequency, TF over GST control). Besides, the binding signal is 1.12 fold enrichment (6-mer frequency, TF over GST control) with ELF4; 1.32 fold enrichment (6-mer frequency, TF over GST control) with ELK4; 1.27 fold enrichment (6-mer frequency, TF over GST control) with ETV2; 1.03 fold enrichment (6-mer frequency, TF over GST control) with CRX; 1.08 fold enrichment (6-mer frequency, TF over GST control) in the assay with ETV1.
